Data taken from publication PMC5540273 (PLoS ONE, 2017).
Read-outs that look alike come from different tables or passages of the source.

How the values were obtained:
MAPKAPK5 = conditions: concentration: 1 μM, replicates: in singlicate; n = 1
MARK1 = conditions: concentration: 1 μM, replicates: in singlicate; n = 1
MARK2 = conditions: n = 1
MARK3 = conditions: n = 1
MARK4 = conditions: n = 1
MAST1 = conditions: concentration: 1 μM, replicates: in singlicate; n = 1
MEK1 = system: T1, MEK1; conditions: concentration: 1 μM, replicates: in singlicate; n = 1
T1 construct: gene MAP2K1

MEK2 = system: T2, MEK2; conditions: concentration: 1 μM, replicates: in singlicate; n = 1
T2 construct: gene MAP2K2

MEK3 = system: T3, MEK3; conditions: concentration: 1 μM, replicates: in singlicate; n = 1
T3 construct: gene MAP2K3

MEK4 = system: T4, MEK4; conditions: concentration: 1 μM, replicates: in singlicate; n = 1
T4 construct: gene MAP2K4

[1] = concentration: 1 μM, replicates: in singlicate
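Further: KINOMEscan kinase panel screen.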

Row | Structure (SMILES) | %Inh (MAPKAPK5) [%] | %Inh (MARK1) [%] | %Inh (MARK2; [1]) [%] | %Inh (MARK3; [1]) [%] | %Inh (MARK4; [1]) [%] | %Inh (MAST1) [%] | %Inh (MEK1) [%] | %Inh (MEK2) [%] | %Inh (MEK3) [%] | %Inh (MEK4) [%] | %Inh (MARK2; 1 µM) [%] | %Inh (MARK3; 1 µM) [%] | %Inh (MARK4; 1 µM) [%]
1 | O=C(Nc1n[nH]c2cc(-c3ccoc3)ccc12)C1CC1 [SB-738481] | 10 | 11 | 15 | 0 | 0 | 37 | 2 | 18 | 23 | 3 |  |  | 
2 | CN1CCN(Cc2cccc(-c3ccc4c(Nc5ccc(Oc6ccccc6)cc5)ccnc4c3)c2)CC1 [GW578342] | 0 | 0 | 5 | 0 | 0 | 47 | 54 | 55 | 0 | 9 |  |  | 
3 | CC(C)c1nc(-c2cccc(NS(=O)(=O)c3c(F)cccc3F)c2F)c(-c2ccnc(Nc3ccc(N4CCOCC4)nc3)n2)s1 [GSK2008607] | 0 | 0 | 24 | 0 | 80 | 0 | 0 | 64 | 57 | 100 |  |  | 
4 | O=C(Nc1cccc(-c2nn3ncccc3c2-c2ccnc(Nc3ccccc3)n2)c1)c1c(F)cccc1F [GSK198271] | 0 | 0 | 0 | 0 | 0 | 0 | 70 | 77 | 3 | 39 |  |  | 
5 | Clc1ccc(-c2nn3ncccc3c2-c2ccnc(Nc3ccc4c(c3)OCCO4)n2)cc1 [GW829116] | 0 | 0 | 0 | 20 | 0 | 0 | 6 | 27 | 14 | 1 |  |  | 
6 | O=c1[nH]cc(-c2ccc(N3CCOCC3)cc2)c2sc(-c3cn[nH]c3)cc12 [GSK2276055] | 2 | 0 | 0 | 0 | 0 | 0 | 0 | 9 | 17 | 5 |  |  | 
7 | COc1cccc(C2=C(Nc3ccc(Cl)c(C(=O)O)c3)C(=O)NC2=O)c1 [SB-390769] | 0 | 0 | 0 | 0 | 13 | 0 | 0 | 0 | 0 | 97.4 |  |  | 
8 | COc1cc(Nc2ncc3c(C)nc(-c4cc5ccccc5[nH]4)n3n2)cc(OC)c1OC [GW869516] | 0 | 16 | 11 | 3 | 22 | 13 | 0 | 0 | 0 | 0 |  |  | 
9 | CCn1c(-c2nonc2N)nc2c(C#CC(C)(C)O)nc(OC[C@H](N)c3ccccc3)cc21 [GSK943949] | 7 | 54 | 0 | 0 | 37 | 4 | 1 | 0 | 69 | 15 |  |  | 
10 | Cc1ccc(C(=O)N2CC[C@@H](O)C2)cc1-n1c(C)cc(OCc2ccc(F)cc2F)c(Br)c1=O | 0 | 0 | 0 | 0 | 0 | 0 | 0 | 36 | 0 | 0 |  |  | 
11 | COc1cccc(-c2ccc3c(NC(=O)C4CC4)n[nH]c3n2)c1 [SB-710903] | 0 | 0 | 0 | 0 | 9 | 42 | 0 | 0 | 0 | 17 |  |  | 
12 | CN(C)S(=O)(=O)c1cc(-c2ccc3nccc(-c4cccc(S(N)(=O)=O)c4)c3c2)cnc1N [GSK1669921] | 8 | 0 | 0 | 0 | 0 | 0 | 7 | 0 | 0 | 27 |  |  | 
13 | C[C@@H](Oc1cc(-n2cnc3cc(-c4ccnc(NCCS(C)(=O)=O)c4)ccc32)sc1C(N)=O)c1ccccc1Cl [GSK907232] | 0 | 11 | 34 | 43 | 20 | 6 | 0 | 0 | 0 | 26 |  |  | 
14 | CCn1c(-c2nonc2N)nc2c(C#CC(C)(C)O)ncc(OCCCCN)c21.O=C(O)C(F)(F)F.O=C(O)C(F)(F)F [GSK507274] | 0 | 0 |  |  |  | 56 | 0 | 34 | 0 | 1 | 68 | 71 | 0
15 | Cl.c1ccc(-c2ccc3c(Nc4ccc5[nH]ccc5c4)ccnc3c2)nc1 [GW440138] | 0 | 0 | 0 | 0 | 0 | 0 | 0 | 0 | 0 | 0 |  |  | 
16 | COc1cccc(NC(=O)NC2CCN(c3ccnc(Nc4cc(OC)c(OC)c(OC)c4)n3)C2)c1 (centres unmarked) [GSK1379763] | 0 | 0 | 0 | 0 | 0 | 0 | 0 | 9 | 8 | 12 |  |  | 

Row | Structure (SMILES) | %Inh (MAPKAPK5) [%] | %Inh (MARK1) [%] | %Inh (MARK2; [1]) [%] | %Inh (MARK3; [1]) [%] | %Inh (MARK4; [1]) [%] | %Inh (MAST1) [%] | %Inh (MEK1) [%] | %Inh (MEK2) [%] | %Inh (MEK3) [%] | %Inh (MEK4) [%] | %Inh (MARK2; 1 µM) [%] | %Inh (MARK3; 1 µM) [%] | %Inh (MARK4; 1 µM) [%]
17 | COC(=O)Nc1nc2cc(Oc3ccc(NC(=O)Nc4cc(C(F)(F)F)ccc4F)cn3)ccc2[nH]1.Cl.Cl [GW681170] | 0 | 0 | 0 | 14 | 0 | 24 | 0 | 2 | 7 | 0 |  |  | 
18 | COc1cc(Nc2nccc(N3CCC(NC(=O)Nc4cccc(C(C)=O)c4)C3)n2)cc(OC)c1OC (centres unmarked) [GSK1379753] | 0 | 0 | 0 | 0 | 6 | 0 | 0 | 0 | 0 | 55 |  |  | 
19 | Nc1n[nH]c2cnc(-c3ccccc3)cc12 [SB-642124] | 0 | 0 | 0 | 0 | 0 | 14 | 0 | 0 | 0 | 37 |  |  | 
20 | Cc1ccc(C)c(NC(=O)NC2CCN(c3ccnc(Nc4ccc(F)cc4)n3)C2)c1 (centres unmarked) [GSK1379720] | 0 | 0 | 0 | 0 | 0 | 35 | 0 | 0 | 0 | 4 |  |  | 
21 | c1ccc(-c2cnc3nccnn23)cc1 [AH20685] | 0 | 0 | 0 | 0 | 0 | 0 | 0 | 0 | 0 | 2 |  |  | 
22 | O=C(Nc1n[nH]c2nc(-c3ccc(O)cc3)ccc12)C1CC1 [SB-710363] | 4 | 0 | 38 | 0 | 0 | 36 | 0 | 8 | 36 | 10 |  |  | 
23 | CCc1ccc(-c2ccc3c(c2)-c2c(cnn2C)S(=O)(=O)N3C)cc1 | 0 | 0 | 0 | 3 | 7 | 0 | 1 | 0 | 0 | 6 |  |  | 
24 | COc1cc(Nc2nccc(-c3c(-c4cccc(NC(=O)c5c(F)cccc5F)c4)nn4ncccc34)n2)cc(OC)c1OC [GSK327238] | 0 | 53 | 18 | 30 | 56 | 0 | 98.5 | 98.4 | 12 | 46 |  |  | 
25 | CN1CCN(CCCNc2nccc(-c3c(-c4ccc(F)cc4)nn4cc(C(F)(F)F)ccc34)n2)CC1 [GW621581] | 0 | 7 | 0 | 16 | 16 | 0 | 0 | 0 | 0 | 10 |  |  | 
26 | COCCOCCOc1cc2ncc3c4ccc(C#N)cc4[nH]c3c2cc1OC | 0 | 0 | 13 | 7 | 0 | 69 | 48 | 80 | 12 | 0 |  |  | 
27 | C[C@@H]1CC[C@@H](C(=O)Nc2ccccc2)CN1c1cc(-c2ccc3c(N)n[nH]c3c2)nc(N)n1 [GSK2286062] | 0 | 0 | 9 | 0 | 0 | 3 | 15 | 1 | 33 | 8 |  |  | 
28 | Cl.Cl.NCC(C(=O)Nc1cc(Br)c(-c2ccnc3[nH]ccc23)s1)c1ccccc1 (centres unmarked) [GSK1269851] | 0 | 0 | 55 | 0 | 0 | 13 | 1 | 0 | 50 | 11 |  |  | 
29 | Cl.Cl.NCC(NCc1ccc(-c2ccnc3[nH]ccc23)s1)c1ccccc1 (centres unmarked) [GSK1321565] | 0 | 0 | 0 | 0 | 0 | 11 | 0 | 0 | 49 | 18 |  |  | 
30 | Nc1ncc(-c2ccc3nccc(-c4ccncc4)c3c2)cc1S(=O)(=O)N1CCOCC1 [GSK1627798] | 0 | 0 | 0 | 0 | 0 | 0 | 0 | 0 | 24 | 52 |  |  | 
31 | COC(=O)Nc1nc2ccc(Oc3ccc(NC(=O)Nc4cc(C(F)(F)F)ccc4F)cc3)cc2n1C.Cl [GW692089] | 0 | 0 | 0 | 0 | 2 | 23 | 0 | 1 | 0 | 0 |  |  | 
32 | COc1cc2c(cc1OCCN1CCNCC1)ncc1c3ccc(C#N)cc3[nH]c21 | 0 | 0 | 8 | 0 | 0 | 83 | 34 | 57 | 34 | 18 |  |  | 
